Screening results as filed in PubChem BioAssay.
The list is not random: actives were taken first. Their share in the collection is about 2.3%.
AmpC inh detg = AmpC beta-lactamase inhibition with detergent present | AID 485294 | P00811 | 0.041% of 370,000 active | Potency, µM (titrated, usually from 114 µM), usual class: inhibitors | AmpC hydrolysis of nitrocefin, absorbance 480 nm, 0.01% Triton; further: nearly all actives have a fitted effect of over 25% in size
Target sequence (P00811 whole entry, looked up): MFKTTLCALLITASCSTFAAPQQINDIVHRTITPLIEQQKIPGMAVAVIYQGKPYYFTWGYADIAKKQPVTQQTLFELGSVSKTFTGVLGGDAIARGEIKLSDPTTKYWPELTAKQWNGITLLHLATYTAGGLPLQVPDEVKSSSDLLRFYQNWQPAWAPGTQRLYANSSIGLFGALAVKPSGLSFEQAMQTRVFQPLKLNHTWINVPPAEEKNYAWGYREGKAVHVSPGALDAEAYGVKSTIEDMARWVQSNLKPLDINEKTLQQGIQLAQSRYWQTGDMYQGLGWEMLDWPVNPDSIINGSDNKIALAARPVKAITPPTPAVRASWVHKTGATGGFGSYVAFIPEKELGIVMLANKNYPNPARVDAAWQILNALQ
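AmpC (5.3 nM in the dispensed reagent) in 20 mM phosphate pH 7.0 with 0.01% (detergent screen) or 0.0001% Triton X-100 was preincubated with compounds for 15 min at room temperature. Nitrocefin was then added from an 800 uM solution, and hydrolysis was followed at 480 nm.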
AMA1-RON2 inh = inhibitors of Plasmodium falciparum AMA1-RON2 interaction. AID 720542. Potency, µM (series often up to 58.2 µM), actives largely listed as inhibitors. AlphaScreen AMA1-biotinylated RON2 peptide binding. 0.2% of 360,000 active; further: nearly all actives have a fitted effect of over 45% in size
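AMA1 (3D7) with his tag at 25 nM final met compounds first, then biotinylated RON2 peptide at 25 nM; detection used donor plus acceptor beads, 10 µg/mL apiece, read by AlphaScreen after 30 min at room temperature.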
AmpC no deterg = blocks E. coli AmpC beta-lactamase in detergent-free assay; AmpC nitrocefin hydrolysis, absorbance 480 nm, 0.0001% Triton; Potency, µM (doses to about 57.1 µM), hits mostly inhibitors; 0.52% of 330,000 active; further: nearly all actives have a fitted effect of over 20% in size
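20 mM phosphate pH 7.0 + 0.01% (detergent screen) or 0.0001% Triton X-100; 5.3 nM AmpC reagent; cpd preinc 15 min RT; nitrocefin (800 uM stock) to start; A480 q20 s × 4 min; Activity was normalised to no-enzyme and no-compound control wells.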
Marburg entry inh = inhibitors of Marburg virus binding or cell entry | Potency, µM (highest dose often 37.8 µM), usual class: inhibitors | AID 540276 | Marburg virus pseudotyped entry inhibition, cell reporter | 1.8% of 300,000 active; calls by dose curve; tested in HEK293 cells
Lassa entry inh = Lassa virus entry inhibition. Lassa virus pseudotype entry inhibition, cell reporter. Potency, µM (doses to about 37.9 µM), most hits filed as inhibitors. 1.2% of 300,000 active. AID 540256; calls by dose curve; tested in HEK293 cells; further: nearly all actives have a fitted effect of over 50% in size
Each line names hits and unclear results; the compound was inactive in the other large screens; ! = not confirmed by another sample. Unless noted, the call rests on the fitted dose curve; in most records, active means well fitted curve in the direction sought with a large enough effect; inconclusive means small, poorly fitted or top-dose-only effect, or another doubt; inactive means no such curve, though single readings can be large; an effect the other way counts as inactive or inconclusive.

Cc1ccccc1Cn1ccc(NC(=O)CCSc2nc(-c3ccco3)cc(C(F)(F)F)n2)n1	Marburg entry inh 1.1µM!
COc1ccc(CNC(=O)c2oc3c(c2C)-c2nn(Cc4ccc(Cl)cc4)cc2CC3)cc1	none (no result: AMA1-RON2 inh, AmpC no deterg, Marburg entry inh)
Nc1nc(SCc2ccc(Cl)cc2Cl)nc2nc3c(cc12)CCCC3	AmpC no deterg 16µM, Marburg entry inh inconclusive, Lassa entry inh inconclusive
Cc1ccc(S(=O)(=O)C(NC(=O)c2ccccc2)=C(Cl)Cl)cc1	Marburg entry inh inconclusive, Lassa entry inh inconclusive (no result: AmpC inh detg, AmpC no deterg)
CCOC(=O)C(C)=NNC(C)=O	none (no result: AmpC inh detg, AMA1-RON2 inh, AmpC no deterg, Lassa entry inh)
O=C(N/N=C/c1cn(Cc2ccccc2)c2ccccc12)c1cccnc1	Marburg entry inh 4.5µM, Lassa entry inh inconclusive
Cc1ccnc(NC(=O)c2cccc(S(=O)(=O)N3CCN(c4ccccc4)CC3)c2)c1	Marburg entry inh inconclusive, Lassa entry inh 5µM
O=C(C=Cc1ccccc1)Nc1cccc(C(=O)NCc2ccccc2)c1	none (no result: AmpC inh detg, AMA1-RON2 inh, AmpC no deterg, Marburg entry inh)
CCC(=O)Nc1sc2c(c1C#N)CCC2	none (no result: Lassa entry inh)
Oc1cccc(/C=N/N=C/c2cccc(O)c2O)c1O	Marburg entry inh inconclusive, Lassa entry inh 11µM
Cc1ccc(/C=C2\SC(=S)N(CCCC(=O)NC3CCCC3)C2=O)cc1	Marburg entry inh inconclusive, Lassa entry inh 1.1µM
CC1=CN2C(=N)/C(=C/c3ccc(Sc4ccc(C)cc4)o3)C(=O)N=C2S1	none
CCCN1C(=O)/C(=C2/C=Cc3ccccc3N2CC)SC1=S	AMA1-RON2 inh 3.16µM, Marburg entry inh inconclusive
CCOC(=O)c1c(C(=O)OCC)c2c3ccccc3cc(C)n2c1C(=O)OC	none (no result: AmpC inh detg, AMA1-RON2 inh, AmpC no deterg, Lassa entry inh)
COc1ccccc1NC(=O)C1CCN(S(C)(=O)=O)CC1	none (no result: Marburg entry inh, Lassa entry inh)
CNC(=O)Oc1cccc(-c2cn3cc(Cl)ccc3n2)c1	Marburg entry inh 2.8µM, Lassa entry inh inconclusive
CC(C)c1ccc(/C=C/C(=O)Nc2nncs2)cc1	Marburg entry inh inconclusive, Lassa entry inh 8.91µM
COc1ccc(-c2cc(-c3ccccc3)[n+](C)c(-c3ccccc3)c2)cc1	Marburg entry inh 6.31µM, Lassa entry inh inconclusive
COCCCNC(=O)c1c(NC(=O)Cc2coc3cc(C)ccc23)sc2c1CCCC2	Marburg entry inh inconclusive, Lassa entry inh inconclusive (no result: AMA1-RON2 inh, AmpC no deterg)
CCCCc1ccc(NC(=O)c2cnccn2)cc1	Marburg entry inh 7.9µM, Lassa entry inh 11µM
O=C(NCCc1ccccc1F)c1ccc2c(c1)OCCO2	Marburg entry inh inconclusive, Lassa entry inh 0.891µM
Cc1ccc2nc(-c3ccc(NC(=O)Cc4cccs4)cc3)[nH]c2c1	AmpC inh detg inconclusive, Lassa entry inh inconclusive
Cc1cc(N/C=C/C(=O)c2ccccc2)ccc1Br	AmpC inh detg inconclusive (no result: Marburg entry inh, Lassa entry inh)
N/C(=N\OC(=O)COc1ccc(Br)cc1Cl)c1ccccn1	Marburg entry inh inconclusive, Lassa entry inh 2µM
COc1ccc(NS(=O)(=O)c2ccc3[nH]c4c(c3c2)CCCCC4)cc1	none (no result: AMA1-RON2 inh, AmpC no deterg, Marburg entry inh)
COc1ccc(OC)c(/C=N/NC(=O)c2cc3c(OC)cccc3[nH]2)c1	AmpC no deterg inconclusive, Marburg entry inh 10µM
CN(C)CC[C@@H](c1ccc(Br)cc1)c1ccccn1	Marburg entry inh 8.9µM!, Lassa entry inh inconclusive (no result: AmpC inh detg, AmpC no deterg)
Cc1cccc(N2CN=c3s/c(=C/c4ccncc4)c(=O)n3C2)c1	none (no result: AmpC inh detg, AMA1-RON2 inh, AmpC no deterg, Lassa entry inh)
O=C(Nc1ccc(Br)cc1F)c1ccc2c(c1)OCCO2	Marburg entry inh 6.31µM, Lassa entry inh inconclusive
Cc1cc(C)c(S(=O)(=O)Nc2ccc3c4c(cccc24)CC3)c(C)c1	Marburg entry inh inconclusive, Lassa entry inh 1µM
C[C@@H]1/C=C/CC(=O)OC[C@H](C)C(=O)OC[C@H]2O[C@H]1C=C[C@H]2O	none (no result: AmpC inh detg, AMA1-RON2 inh, AmpC no deterg, Lassa entry inh)
CN1CCN(c2ccccc2NC(=O)c2ccc(N3CCCC3)c([N+](=O)[O-])c2)CC1	Marburg entry inh inconclusive, Lassa entry inh inconclusive
CCCc1ccc(-c2cc(C(=O)NN3CCOCC3)c3ccccc3n2)cc1	Marburg entry inh inconclusive
CCOC(=O)c1c2c(n(Cc3ccccc3)c1C)C(=O)C(=O)c1ccccc1-2	AMA1-RON2 inh inconclusive, Marburg entry inh 5.6µM, Lassa entry inh inconclusive (no result: AmpC inh detg, AmpC no deterg)
